# Laboratory results reported in PubChem BioAssay (NCI).
# Compounds without any hit were thinned out: in the full panel of roughly 83,000, 20% have a hit.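 Each cell line was grown in a 96-well plate and treated with one concentration of compound for 48 hours. Values below 10 were considered active.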 Unmarked numbers belong to inactive results. Active and inactive are the calls of the source.
# Experiments:
# Experiment in all cases: NCI-60 one-dose screen, 48 h (100 = growth as untreated, 0 = no growth, -100 = all killed)
# Conditions in all cases: 10 µM unless noted
# [1] = tested on: HCT-15 colon
# [2] = tested on: HT29 colon
# [3] = tested on: SNB-75 CNS
# [4] = tested on: SNB-19 CNS
# [5] = tested on: U251 CNS
# [6] = tested on: PC-3 prostate
# [7] = tested on: UACC-62 melanoma
# [8] = tested on: LOX IMVI melanoma
# [9] = tested on: SK-MEL-28 melanoma
# [10] = tested on: SK-MEL-2 melanoma
# [11] = tested on: EKVX NSCLC
# [12] = tested on: SN12C renal
# [13] = tested on: UO-31 renal
# [14] = tested on: TK-10 renal
# [15] = tested on: ACHN renal
# [16] = tested on: CAKI-1 renal
# [17] = tested on: A498 renal
# [18] = tested on: CCRF-CEM leukemia
# [19] = tested on: MOLT-4 leukemia
SMILES,growth [1],growth [2],growth [3],growth [4],growth [5],growth [6],growth [7],growth [8],growth [9],growth [10],growth [11],growth [12],growth [13],growth [14],growth [15],growth [16],growth [17],growth [18],growth [19]
COc1cc(-c2nc3occn3c2-c2ccnc(NCCNS(=O)(=O)c3ccc(Cl)cc3)n2)ccc1F,74.7%,53.1%,69.1%,91.6%,90%,56.4%,57.1%,81.9%,102%,71.9%,78.1%,71.5%,36.4%,89%,77.7%,60.9%,62.3%,60.9%,54%
COc1ccc(C(=O)c2cc3c(N)c(C(=O)Nc4cccc(Br)c4C)sc3nc2C)cc1,14.2%,-1.07% (active),-16.9% (active),43%,10.7%,21%,38%,19%,62.1%,17.6%,38.3%,19.2%,21%,54.3%,24%,15.2%,-13.2% (active),9.3% (active),10.2%
CCCCCCCCOc1ccc(/C=N/Nc2cc(C)nc3ccc(Cl)cc23)cc1,-82.3% (active),-55.9% (active),52.2%,9.5% (active),-61% (active),-62.9% (active),91.2%,-90.7% (active),64.3%,95.6%,55.7%,-82.4% (active),79.2%,-35.7% (active),–,41.6%,–,2.23% (active),-14.1% (active)
O=C1CCCN1c1cccc2cccnc12,101%,103%,83.1%,91%,96.4%,107%,104%,95.6%,113%,104%,91.5%,102%,81.2%,88.5%,102%,91.9%,–,107%,102%
Cc1c(C(=O)NO)sc2ncnc(Nc3ccc(NC(=S)Nc4ccccc4)cc3)c12,95.4%,103%,87.9%,96.5%,104%,106%,95%,93.8%,105%,104%,93.6%,101%,85.1%,106%,105%,96.6%,–,–,111%
N#Cc1c(NC(=O)c2cccc(Br)c2)sc2c1CCCC2,45.8%,59.5%,84.4%,81.1%,88.2%,90.9%,71.7%,80%,86.3%,91.9%,92.3%,83.9%,82.3%,79.2%,75.6%,73%,–,63.5%,52.3%
O=C1Nc2c(ccc(Cl)c2Cl)/C1=C/c1ccc([N+](=O)[O-])cc1,89.4%,99.2%,95.9%,81.3%,92.3%,95.3%,–,89.5%,111%,99.1%,84.3%,126%,79.7%,103%,87.8%,59.6%,99.4%,2.94% (active),96.3%
CC(=O)[C@@H]1CC[C@]2(C(N)=O)CC[C@]3(C)[C@H](CC[C@@H]4[C@@]5(C)CCC(=O)C(C)(C)[C@@H]5CC[C@]43C)[C@@H]12,103%,95.9%,89%,102%,103%,78.5%,84.5%,99.2%,100%,100%,90.1%,102%,98.7%,107%,97.1%,89.6%,–,99%,92.5%
CN(C)C(=O)OCc1nc2c(N3CCOCC3)nc(-c3ccccc3)nc2n1C,-38.6% (active),-53.7% (active),-87.2% (active),13.9%,-57.2% (active),-65.2% (active),-92% (active),-84.7% (active),-95.4% (active),-73.5% (active),-56.8% (active),-90.7% (active),-100% (active),-77.7% (active),-99.8% (active),-91.7% (active),-32.3% (active),-12% (active),-3.34% (active)
CC(Oc1ccc(C(=O)NS(=O)(=O)C(C)(C)C)cc1C(F)(F)F)c1ccc(Oc2ccccc2)cn1 (stereo not given),41.5%,59.5%,48.1%,63.8%,58.1%,93.8%,36.7%,60.1%,61%,35.5%,86.5%,86.1%,67.9%,79.7%,89.4%,40.8%,–,74.1%,98.5%
CCNC(=O)c1[nH]cc(-c2ccc(OC)cc2)c1-c1cc(OC)c(OC)c(OC)c1,35.7%,14.7%,-6.81% (active),55.2%,55.5%,28.8%,27%,44.5%,56.7%,67.5%,62.4%,60.5%,30.7%,83.9%,35.8%,29.4%,-14% (active),–,92%
Cc1c2c(cc[n+]1Cc1ccccc1)c1ccc(OCC3CCCCC3)cc1n2CC1CCCCC1,-81.7% (active),-79% (active),-87.3% (active),-90.7% (active),-92.5% (active),-75.8% (active),–,-95.6% (active),-95.8% (active),-86.5% (active),-75.5% (active),-91.9% (active),-93.1% (active),-93.6% (active),-100% (active),-92.5% (active),-97.4% (active),-36.2% (active),-64.5% (active)
COc1ccc(/C=C\c2nc3ccccc3s2)cc1OP(=O)(O)O,30%,104%,-2.05% (active),28.8%,32.6%,43.5%,41.5%,41.5%,67.4%,22.2%,76.8%,55.4%,51.5%,90.3%,56.9%,38.5%,–,16.8%,26.3%
O=C(Nc1ccc2cc3ccc(NC(=O)N4CCCCCC4)cc3nc2c1)N1CCCCCC1,-47.4% (active),-36.2% (active),-88.4% (active),1.3% (active),-58.8% (active),5.93% (active),-66.6% (active),-85% (active),-82.1% (active),-69% (active),-41% (active),-57.6% (active),-85.4% (active),-62.3% (active),-93.6% (active),-64.7% (active),–,8.09% (active),-21.2% (active)
CCCCCCCCCCCCCCCCCCOc1ccccc1N,85.6%,92.5%,82.8%,87.1%,50.3%,21.3%,88.5%,38.6%,96.9%,86.3%,85.3%,27.8%,-37% (active),103%,97.8%,67.8%,61.8%,11%,22.9%
S=c1[nH]cccc1-c1nnc2n1Nc1nc3ccc(Cl)cc3cc1CS2,96.9%,110%,91.4%,96.8%,105%,97.7%,87.3%,98%,104%,96.1%,93.1%,102%,79.6%,111%,101%,81.8%,107%,100%,92.3%
O=C(Nc1ccc2ncnc(Nc3ccc(Oc4cccc(F)c4)c(Cl)c3)c2c1)c1ccc(CN2CCOCC2)cc1,11.2%,20.9%,55.8%,50.8%,36.5%,14.6%,53.5%,8.89% (active),52.2%,59.1%,30.4%,39%,20.3%,53.6%,17.5%,24.4%,53.9%,2.89% (active),-3.45% (active)
